These results are taken from PubChem BioAssay AID2314 (National Center for Advancing Translational Sciences (NCATS), 2010).

The campaign covered roughly 300,000 compounds. About 37,000 (12%) were called active. This is one part of a sample in which actives are shown more often than they occur. A number with no mark means an inactive call. No stated cut-off is given here; in the data, active means max response mostly above about 13% (no sharp cut-off); inactive means mostly below about 14%.

The nature of this test: Cycloheximide Counterscreen for Small Molecule Inhibitors of Shiga Toxin. Further: read at 38.3 µM for the half of the compounds with a filed dose; 0% is about no effect. As to conditions: cell reporter, cycloheximide protein synthesis inhibition counterscreen; active compounds read high.
Consider `C/C(=N\NC(=S)NC1CCCCC1)c1ccc(C)o1`, for which the max response is 26.6%.
The figure for `O=C(CC1N=C2c3ccccc3N=C(SCc3ccccc3Cl)N2C1=O)NCc1ccco1` (stereo not given) is 18% (active); for `COc1ccc(C(=O)NC2CC(C)(C)Cc3c2cnn3-c2ccccc2)c(OC)c1` (stereo not given) it is 0.758%; for `CC(C)(C)n1nc2c(c1NC(=O)c1cc3ccccc3o1)CSC2` it is 9.15%.
With `O=C(O)c1cc(S(=O)(=O)N(Cc2ccccc2)c2ccccc2)ccc1Cl` the figure was -0.844%; with `S=C(NCc1cccnc1)Nc1ccc(Cl)cc1Cl`, 9.37%; with `O=C(NC(=S)Nc1ccc(S(=O)(=O)Nc2ncccn2)cc1)c1cccc(Br)c1`, 5.33%.
The figure for `COc1cccc(CNC(=O)C2CC(=O)N(C3CCCCCCC3)C2)c1` (stereo not given) is 24.6%; for `O=C(COC(=O)c1ccncc1)c1ccccc1` it is 18.7% (active); for `COc1ccc(-c2cc(=O)oc3cc(OCC(=O)N(C)C4CCS(=O)(=O)C4)ccc23)cc1` (stereo not given) it is 3.93%.
On to `Cc1nc(Nc2ccc3c(c2)OCCO3)c2nnn(Cc3ccccc3Cl)c2n1`, for which the max response is 83.5% (active).
Consider `COc1ccc(N2C(=O)c3ccccc3NC2c2ccc(OC)c(CN3CCOCC3)c2)cc1` (stereo not given), for which the max response was 28.2% (active).
The figure for `CCCCC(O)(CCCC)C(=O)NN(C(=O)CCl)c1ccccc1` is 4.18%; for `C=Cc1ccc(C(=O)N2CCCC(CCC(=O)N3CCN(c4ccccn4)CC3)C2)cc1` (stereo not given) it is -3.56%; for `CCCCCCC(O)(CCN1CCCCC1)c1ccccc1` (stereo not given) it is -3.74%.
With `Cc1cccc2sc(N(CCCN(C)C)C(=O)CCS(=O)(=O)c3ccccc3)nc12` the figure was 8.46%; with `COC(=O)N/N=C/c1ccc(/C=N/NC(=O)OC)cc1`, -2.42%; with `CS(=O)(=O)c1ccc2nc(NC(=O)CN3CCCCCC3)sc2c1`, -1.48%.
With `NC(=O)C1CCN(C(=O)COc2ccc3c4c(c(=O)oc3c2)CCC4)CC1` the figure was -1.44%; with `O=C(c1cnn(-c2ccc(Cl)cc2)c1)c1ccccc1O`, 60.1% (active).
Take `CCC1(C(=O)c2ccccc2)C(c2cccc([N+](=O)[O-])c2)C1(C(=O)OC)C(=O)OC` (stereo not given): the max response is -5.04%.
The figure for `COc1cccc(CC2(CO)CCN(Cc3cnc(-c4cccc(C)c4)nc3)CC2)c1` is 10.3%; for `CCc1nn(CC(=O)N2CCN(c3cc(C)ccc3C)CC2)c(=O)c2cc3occc3n12` it is -8.63%.
The figure for `CC(C)Oc1ccc(Oc2ccc(C(F)(F)F)cn2)cc1` is 10.2%.
With `CSc1ccc(/C=C/C(=O)NC23CC4CC(CC(C4)C2)C3)cc1` the figure was 49.9% (active); with `O=C(N/N=C\c1cc2c(cc1Cl)OCO2)c1ccc(Br)s1`, -4.62%; with `CCOC(=O)c1cc2c(nc1NC(=S)Nc1ccccc1)CC(C)(CC)OC2` (stereo not given), -1.51%.
With `Cc1cccc(C(=O)OCC(=O)Nc2sc3c(c2C#N)CCC3)c1`, the max response is -3.19%.
Consider `O=C(NCc1ccccc1Cl)C1CCCN1S(=O)(=O)c1ccc(F)cc1` (stereo not given), for which the max response is -3.67%.
As to `O=C(NCCc1ccccn1)c1ccc(COc2ccccc2)o1`, the max response is 28.1% (active).
In the case of `Cn1c(-c2ccc(F)cc2)cnc1SCC(=O)NNC(=O)Cc1ccccc1`, the max response is -0.376%.
With `Cc1ccc(-c2cnc(NC(=O)CCC(=O)N(C)Cc3ccccc3)n2C)cc1` the figure was 1.02%.
The figure for `Cc1ccnc(NC(=O)CCNS(=O)(=O)c2ccc(C)c(C)c2)c1` is 47.8% (active); for `COc1cccc(C(=O)c2sc3nc(-c4ccccc4)cc(C(F)(F)F)c3c2N)c1` it is 10.5%.
With `CCc1ccc(OCC(=O)NCC(c2ccc(Cl)cc2)N2CCCCC2)cc1` (stereo not given) the figure was -2.84%; with `Cc1ccccc1-c1n[nH]c(=S)n1C`, 6.29%; with `Cc1cc(=O)n2[nH]c(-c3cccc(Cl)c3)cc2n1`, 6.54%.
As for `Cc1cccc(N=C2NN=C(c3c[nH]c4ccccc34)CS2)c1`, the max response was 25.2% (active).
In the case of `CCN1CCN(C(=O)C2CCCN(S(=O)(=O)c3ccc(OC)c(OC)c3)C2)CC1` (stereo not given), the max response is -4.36%.
Turning to `O=C(Nc1nnc(C2=COCCO2)o1)c1ccc([N+](=O)[O-])s1`, the max response was -2.32%.
Take `S=C(NCCC1=CCCCC1)Nc1ccccc1`: the max response was 39.2% (active).
Regarding `COc1ccccc1OCC(=O)OCn1c(SC)nnc(C)c1=O`, the max response was -1.41%.
With `CC(=O)c1ccc(NC(=O)C(C)NCc2ccc(Cl)cc2)cc1` (stereo not given) the figure was 32.7% (active); with `CCN(C(=O)COc1ccc(C(=O)c2ccccc2)cc1)c1ccccc1`, 8.19%.
Take `Cc1n[nH]c(=O)n1-c1ccc(C(C)C)cc1`: the max response was 4.16%.
The figure for `CC(=O)Oc1ccc(C(=O)Nc2nccs2)cc1` is 11.1%.
With `O=C(Nc1cccn(Cc2ccccc2Cl)c1=O)NC1CCCCC1` the figure was 10.8% (active); with `Cc1cccc(C)c1NC(=O)c1ccc(CN2CCc3ccccc3C2)cc1`, -1.05%; with `COC(=O)Cn1nc(-c2ccccc2)c2cc(Cl)ccc21`, -2.04%.
With `CC(NC(=S)Nc1ccccc1)C1COc2ccccc2O1` (stereo not given) the figure was -3.29%.
For `CCOC(=O)c1cc2cc3ccccc3cc2oc1=O`, the max response was 21.6% (active).
`CCCCOC(=O)Nc1nnc(CC(=O)NCc2ccccc2)s1`: the max response was -2.89%.
Take `C#CCN1C(=O)C(O)(CC(=O)c2cc(OC)ccc2OC)c2ccccc21` (stereo not given): the max response is -0.954%.
As for `CCOc1cc(-c2noc(CCCC(=O)NC3CCCCC3)n2)ccc1OC`, the max response is -3.29%.
With `CCOC(=O)C1=C(CN2CCc3ccccc32)NC(=O)NC1c1ccc(Cl)cc1` (stereo not given) the figure was 15.3%.
With `Oc1ccc(-c2nncn2-c2ccccc2)cc1` the figure was 1.52%; with `Cc1cc(=O)[nH]c2nnnn12`, 4.1%; with `Cn1c(=O)n(C)c2cc(S(=O)(=O)N3CCCc4ccccc43)ccc21`, -0.606%.
For the compound `COc1ccc(Br)cc1/C=N/Nc1ccc(Cl)c(C(=O)O)c1`, the max response was 7.13%.
The figure for `COCCCNC(=O)Cn1cc(C(=O)C2CC2)c2ccccc21` is -2.09%.
With `Cc1nc(-c2ccc([N+](=O)[O-])cc2)c(-c2ccccc2)o1`, the max response was -2.35%.
With `O=C(CN1C(=O)COc2ccc(Cl)cc21)N1CCOCC1` the figure was -0.636%; with `CCOc1ccccc1CN1CCN(C2CCC2)CC1CCO` (stereo not given), -0.61%; with `CC(C)C[C@H](NC(=O)N1CC(=O)Nc2ccccc21)C(=O)N[C@H](Cc1ccccc1)C(=O)O`, -1.39%.
With `Clc1nc(NC2CCCC2)nc(N2CCOCC2)n1`, the max response was -1.13%.
With `Cc1ccc2c(c1)N(CC(=O)NCCc1ccc(Cl)cc1)C(=O)c1cccnc1O2` the figure was -1.47%; with `COc1ccc(S(=O)(=O)c2c[nH]c(=S)[nH]c2=O)cc1Cl`, -3.71%; with `CC(C)Oc1ccc(CN2CCC(n3nccc3NC(=O)c3cccnc3)CC2)cc1`, 2.69%.
With `COc1ccc(NC(=O)C2CCC(CNC(=O)[C@@H]3Cc4ccccc4CN3)CC2)cc1` (stereo not given in full) the figure was 15.5%; with `COc1ccc2c(-c3ccccc3)cc(SCC(=O)N(C)C3CCS(=O)(=O)C3)nc2c1` (stereo not given), -1.72%; with `COCCNc1ncnc2c1nc1n2CCCC1`, -3.81%.
Consider `Cc1ccc(SC(CC(=O)c2ccc(C(C)(C)C)cc2)C(=O)O)cc1` (stereo not given), for which the max response was 7.94%.
Consider `CC(=O)[O][Sn]([c]1ccccc1)([c]1ccccc1)[c]1ccccc1`, for which the max response is -16.7%.
With `O=C(Nc1cccc(F)c1)NC1CCCc2ccccc21` (stereo not given) the figure was -2.71%; with `COc1ccc2oc(=N)c(C(=O)Nc3ccc(Br)cc3)cc2c1`, -2.54%.
The figure for `Cc1ccc(-c2csc(NC(=O)Cn3[nH]c(=O)c4ccccc4c3=O)n2)cc1` is 11.5%; for `CCOC(=O)c1c(NC(=O)CCCN2CCOCC2)sc2c1CC(C)(C)OC2` it is 12.6%; for `NNC(=O)c1cccc(COCC(F)(F)C(F)F)c1` it is 9.81%.
The figure for `COc1ccc(NC(=O)CSc2ccc(-c3ccco3)nn2)c(OC)c1` is 9.5%; for `CC(C)Cc1nnc(NC(=O)CN2C(=O)NC3(CCCCC3)C2=O)s1` it is -1.99%.
Turning to `CCOc1cc2[nH]c(=O)n(Cc3ccc(C(=O)NCCCN4CCCC4=O)cc3)c(=O)c2cc1OCC`, the max response was 3.4%.
With `CCC1CCCCN1C(=S)Nc1ccc(S(=O)(=O)Nc2ncccn2)cc1` (stereo not given) the figure was -2.13%; with `O=c1c2ccccc2ncn1/N=C/c1ccccc1`, 40.3% (active); with `CCCCc1nc2cc(C(=O)NCCc3cnn(C)c3)ccc2o1`, 38.8% (active).
The figure for `CC(C)NC(=O)C(=O)N/N=C/c1ccco1` is 6.82%.
`COc1ccc(NC(=O)C2=CC(c3ccc(OC)c(OC)c3)=NS(=O)(=O)N2C)cc1`: the max response is -6.05%.
The figure for `CC(Cc1cccs1)NC(=O)NC1CCCCC1` (stereo not given) is 12%; for `CCCCCCN=C(CC)c1c(O)n(CCCC)c(=O)[nH]c1=O` it is -2.56%.
For `Cc1ccc(C)n1NC(=O)c1ccc([N+](=O)[O-])cc1`, the max response was -0.957%.
With `Cc1cccc(NC(=O)c2cccc(C(F)(F)F)c2)c1` the figure was 29.9% (active); with `O=C(CN(c1ccccc1)S(=O)(=O)c1ccc(Cl)cc1)Nc1ccccc1C(=O)N1CCCC1`, -1.5%.
With `O=C(Nc1ccc([N+](=O)[O-])cc1)C1CC12CCC2` (stereo not given) the figure was 21.8% (active).
With `COc1cc(N2C(=O)CSC2=S)cc(OC)c1OC` the figure was -3.84%; with `COc1ccc(Cl)cc1-n1c(=S)sc2c(=O)n(-c3ccc(F)cc3)c(SCC(=O)O)nc21`, 0.929%.
As to `COC(=O)c1cc(C)sc1NC(=O)CC1Nc2ccccc2NC1=O` (stereo not given), the max response was 22.8% (active).
